Here are results for 30 compounds from PubChem BioAssay AID686978 (National Center for Advancing Translational Sciences (NCATS), 2013).

Out of some 420,000 compounds screened, about 64,000 (15%) were called active. Not shown: some 27% with an inconclusive outcome. Calls come from the whole dose curve; as a rule, active = well fitted inhibition curve with a large enough effect; inconclusive = small, poorly fitted or top-dose-only effect; inactive = flat fitted curve, though single readings scatter. The list is a sample of the results.
% is set by controls: 0 for no effect and ±100 for the full control effect; potency is the fitted concentration of half-maximal effect.

The test in a line: qHTS for Inhibitors of human tyrosyl-DNA phosphodiesterase 1 (TDP1): qHTS in cells in absence of CPT. Note: nearly all actives have a fitted effect of over 55% in size. Particulars: DT40 Tdp1-/- hTDP1 cells, no CPT, ATP luminescence, 48 h; activity change, negative = growth inhibition: at 46.2 µM (top of the series). Put shortly: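 Chicken DT40 Tdp1-/- cells complemented with human TDP1, screened without camptothecin (DMSO vehicle only), 400 cells/well. Compounds pin-transferred, cells incubated at 37 °C for at least 48 hr. Growth read as ATP-dependent luminescence (CellTiter-Glo, 30 min at RT).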
As to `CCCCOc1ccc(C(=O)Nc2cccc(-c3nc4ccccc4o3)c2C)cc1`, the “activity change, negative = growth inhibition” value was -15% (inactive).

As to `CCCn1nc(NS(=O)(=O)c2ccccc2)c2cc3cc(C)ccc3nc21`, the “activity change, negative = growth inhibition” value is -7.69% (inactive).

For `COc1cccc(NC(=O)C2(C)CCN2Cc2ccccc2Cl)c1` (stereo not given), the Potency is 25.9 µM (active).

`COc1ccccc1CN1CCNC(=O)C1CC(=O)N(C)CC1CCOCC1` (stereo not given): the “activity change, negative = growth inhibition” value is 17.6% (inactive).

For `O=S(=O)(c1ccc2nc(N3CCN(c4cccc(Cl)c4)CC3)ccc2c1)N1CCCCC1`, the “activity change, negative = growth inhibition” value was -1.01% (inactive).

On to `CO/N=C/c1cn(-c2ccc(Cl)cc2)nn1`, for which the “activity change, negative = growth inhibition” value is 1.24% (inactive).

Regarding `O=C(Oc1ccc2c(c1)CCC2)N1CCOCC1`, the “activity change, negative = growth inhibition” value is -7.1% (inactive).

On to `O=c1c(F)cn(C2CCCO2)c(=O)n1Cc1ccccc1Cl` (stereo not given), for which the “activity change, negative = growth inhibition” value is 7.15% (inactive).

In the case of `C[C@H](NC(=O)OC(C)(C)C)c1nnc(SCC(N)=O)o1`, the “activity change, negative = growth inhibition” value is 0.895% (inactive).

Regarding `CCCc1nnc(NC(=O)CN2C(=O)c3ccccc3S2(=O)=O)s1`, the “activity change, negative = growth inhibition” value is 3.89% (inactive).

As for `O=C(Nc1cccc(F)c1)N1CC2(CCN(C(=O)c3csnn3)CC2)C1`, the “activity change, negative = growth inhibition” value was -12.5% (inactive).

Regarding `COc1ccc(-c2nnc(SC(C)C(=O)NC3CC3)o2)cc1` (stereo not given), the “activity change, negative = growth inhibition” value is 12.8% (inactive).

As for `CCc1nc2c(OCC(=O)C(C)(C)C)cccn2c1N(C)C(=O)c1ccccc1F`, the “activity change, negative = growth inhibition” value is -8.92% (inactive).

On to `CN1CCN(S(=O)(=O)c2ccc(Nc3ccc(F)cc3)nc2)CC1`, for which the “activity change, negative = growth inhibition” value was -2.36% (inactive).

Take `COCCNC(=O)Cn1cc(C(=O)c2cccs2)c2ccccc21`: the “activity change, negative = growth inhibition” value is 6.96% (inactive).

In the case of `Cc1nnsc1C(=O)NCc1c(F)cccc1Cl`, the “activity change, negative = growth inhibition” value is -7.8% (inactive).

Take `CC(=O)Nc1ccc(C(=O)NNC(=O)CCCCC(=O)NNC(=O)c2ccc(NC(C)=O)cc2)cc1`: the “activity change, negative = growth inhibition” value was -26.2% (inactive).

With `O=C1NC(c2cccc(Cl)c2)Nc2ccccc21` (stereo not given), the Potency was 16.4 µM (active).

In the case of `Cc1nc2ccc(S(=O)(=O)NCC(=O)O)cc2s1`, the “activity change, negative = growth inhibition” value is -26.2% (inactive).

In the case of `Cc1ccc(C(C(=O)NCC2CCCO2)N(C(=O)c2snc(C(N)=O)c2N)c2ccc(C(C)C)cc2)o1` (stereo not given), the Potency is 18.4 µM (active).

Consider `CN(CC(=O)NNC(=O)CNC(=O)c1ccccc1Cl)S(=O)(=O)c1ccc(Cl)cc1`, for which the “activity change, negative = growth inhibition” value was -14.8% (inactive).

Regarding `NC(=O)c1ccc(NC(=O)COC(=O)c2c3c(nc4ccccc24)/C(=C\c2ccc4c(c2)OCO4)CCC3)cc1`, the Potency was 8.2 µM (active).

As to `O=C1/C(=C/c2coc3ccc(O)cc3c2=O)SC(=S)N1c1ccccc1`, the Potency is 16.4 µM (active).

On to `O=C1c2ccccc2C(O)N1Cc1ccccc1Cl` (stereo not given), for which the “activity change, negative = growth inhibition” value was -7.23% (inactive).

For `CC1CCN(C(=O)c2cccc(S(=O)(=O)N3CCCc4ccccc43)c2)CC1`, the Potency is 11.6 µM (active).

With `CC(C(=O)N1CCN(c2ccccc2F)CC1)c1ccc([N+](=O)[O-])cc1` (stereo not given), the “activity change, negative = growth inhibition” value is -28.8% (inactive).

Turning to `C=CCNC(=O)C1CC=CCC1C(=O)O` (stereo not given), the “activity change, negative = growth inhibition” value was -1.68% (inactive).

For the compound `CCCCNC(=O)N(O)C1N(/N=C/c2ccccc2O)C(=S)SC1(C)C` (stereo not given), the “activity change, negative = growth inhibition” value is -22.5% (inactive).

Consider `COc1ccc(CCNc2cc(N3CCN(C(=O)c4ccccc4OC)CC3)ccc2[N+](=O)[O-])cc1OC`, for which the Potency was 9.2 µM (active).

For the compound `COc1ccc(-c2nnn(CC(=O)N(CCO)C(C(=O)NC3CCCC3)c3ccc(F)cc3)n2)cc1` (stereo not given), the “activity change, negative = growth inhibition” value is -22.1% (inactive).
